E-sel TNF inh – TNF alpha driven E-selectin expression inhibition. HUVEC TNFa-induced E-selectin immunofluorescence, high content. inhibition, % at 2 µM. 120,000 tested, 0.71% active. AID 1246;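 active = inhibition above the batch mean plus 3 SD, and confirmed as a hit on visual image review, cut at about 43% in these data; inconclusive = passes the inhibition cutoff but fails visual image review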;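 also: 0% = TNF-stimulated DMSO wells and 100% = unstimulated control wells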
HUVEC tox TNFa – HUVEC cytotoxicity counter-screen, TNF alpha stimulated | 93,000 tested, 0.17% active | HUVEC TNFalpha-stimulated, Hoechst cell count, imaging | cell count reduction, % at 2 µM;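 active = cell count reduction exceeding the screen mean by over 5 SD, scaled to untreated wells per plate, cut at about 78% in these data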;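 also: cells counted after 24 h of TNF alpha exposure following the 1 h pretreatment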
IL1B cytotox – HUVEC cytotoxicity counter-screen, IL-1B stimulated. 94,000 tested, 0.41% active. cell count reduction, % at 2 µM. AID 845. HUVEC cell count loss, Hoechst imaging;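 active = cell count reduction more than 3 SD above the screen-wide mean, cut at about 70% in these data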;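 also: normalized per plate to untreated control cells as the no-loss baseline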
NFkB transloc pot – enhances IL-1B driven NFkB nuclear translocation. activation, % at 2 µM. 94,000 tested, 0.3% active. HUVEC IL-1B NFkB p65 nuclear translocation imaging. AID 819;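 active = activation above 40%, about the mean plus 3 SD, also judged a hit on visual image review; inconclusive = activation above 40% but not a hit on visual review; inactive = activation not above 40% and no visual hit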;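 also: percent activation is computed from the nuclear over cytoplasmic p65 intensity ratio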
IL1B NFkB inh – blocks IL-1B driven NFkB nuclear translocation in HUVEC cells | inhibition, % at 2 µM | 94,000 tested, 0.43% active | HUVEC IL-1B NFkB p65 nuclear translocation imaging | AID 796;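 active = inhibition above about 30% together with a positive call from visual inspection of the well image, limit read from the data; inconclusive = inhibition above a set limit but visual check negative; inactive = inhibition not above a set limit, visual check negative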;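 also: nuclear over cytoplasmic p65 intensity ratio measured by imaging; 0% = IL-1B stimulated DMSO wells and 100% = unstimulated DMSO wells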
VCAM1 TNFa inh – reduces TNF alpha induced VCAM1 expression in HUVEC. HUVEC TNFa-induced VCAM-1 immunofluorescence, high-content imaging. inhibition, % at 2 µM. 95,000 tested, 0.48% active;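 active = inhibition above the batch mean plus 3 SD, with images confirmed as a hit by eye, cut at about 37% in these data; inconclusive = inhibition above that limit but hit not confirmed in images; inactive = inhibition not above that limit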;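 also: 0% = TNF-stimulated DMSO wells and 100% = unstimulated control wells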
Numbers without * were called inactive; ? = inconclusive; nt = no result given. Only some compounds are listed: those with a hit (about 1.6% of all), similar ones and a draw of the others.

SMILES | E-sel TNF inh | HUVEC tox TNFa | IL1B cytotox | NFkB transloc pot | IL1B NFkB inh | VCAM1 TNFa inh
O=C(CS(=O)c1ccc(C(F)(F)F)cc1[N+](=O)[O-])Oc1ccccc1 (centres undefined) | 84* | 20 | 37 | -11 | 11 | 88*
Cc1cccc2nc(COc3ccc(Cl)c4cccnc34)cn12 | 25 | nt | nt | nt | nt | nt
O=C(N/N=C/C(Br)=C\c1ccccc1)c1n[nH]c2c1CCC2 | 57 | 69 | 62 | -4 | 4 | 91*
c1ccc(Nc2nc3ccccc3n3cnnc23)cc1 | 87* | nt | nt | nt | nt | nt
COc1ccc(CSc2nc(C)cc(C)c2S(C)(=O)=O)cc1 | 5 | nt | nt | nt | nt | nt
O=C(CN1CCN(c2ccccn2)CC1)Nc1ccc(F)cc1 | 5 | -23 | 9 | 11 | -11 | 5
COC(=O)c1cc(COC(=O)c2ccc(OC)c(S(=O)(=O)N3CCCC3)c2)oc1C | nt | 96* | -7 | 22 | -22 | 64
O=C(O)CC(NC(=O)c1cccc([N+](=O)[O-])c1)c1ccc2c(c1)OCO2 (centres undefined) | 30 | nt | nt | nt | nt | nt
CC1CCCCC1NC(=O)Cn1c(CN2CCCCC2)nc2ccccc2c1=O (centres undefined) | -102 | 8 | 29 | 6 | -6 | -12
CC(C)C(OC(=O)c1nsc(Cl)c1Cl)C(=O)NCc1ccc2c(c1)OCO2 (centres undefined) | -26 | nt | 86* | -96 | -5 | -33
COC(=O)c1sccc1NC(=O)c1ccc(Br)s1 | -2 | 0 | -19 | 11 | -11 | 53*
c1ccc2c(c1)nc(NC1CCCCC1)c1nncn12 | nt | -16 | -14 | 21 | -22 | 9
COc1ccc(-n2c(SCC(=O)NCc3ccco3)nc3c([nH]c4ccccc43)c2=O)cc1 | 82* | -18 | 9 | -2 | 2 | 14
CCN(CC)S(=O)(=O)c1cccc(C(=O)OCC(=O)Nc2ccccc2OC(F)F)c1 | 12 | -32 | -62 | -43 | 43* | -8
Cc1nc2sc(C(c3ccc(Cl)cc3)N3CC(C)OC(C)C3)c(O)n2n1 (centres undefined) | 10 | 37 | 13 | -4 | 4 | 36*
CC(=O)Nc1c(C(=O)N2CCN(c3ccccn3)CC2)cnn1-c1ccc(C)cc1 | 7 | nt | nt | nt | nt | nt
COc1ccc(CCNc2nnc(Sc3nnnn3-c3ccccc3)s2)cc1OC | 19 | 36 | -15 | 10 | -10 | 87*
CCCCCn1c(CN2CCN(Cc3ccccc3)CC2)nc2c1c(=O)n(C)c(=O)n2C | 100* | -20 | -31 | 26 | -26 | 12
Cc1ccc(NC(=O)CC(C(=O)O)c2ccccc2)cc1 (centres undefined) | -10 | nt | nt | nt | nt | nt
O=C(Nc1nccs1)c1nc(-c2ccccc2)n(-c2ccccc2)n1 | 43* | -11 | 25 | 12 | -12 | -7
O=C(CCC(=O)OCC(F)(F)C(F)F)Nc1ccccc1F | -3 | nt | nt | nt | nt | nt
Cc1ccc(CN2C3=NCCCN3c3ccccc32)cc1 | 2 | -8 | -1 | 24 | -24 | -6
Cc1ccsc1C(=O)N1CCC(N2CCC(C(=O)NCC3CCCO3)CC2)CC1 (centres undefined) | 31 | nt | nt | nt | nt | nt
COc1ccc(CC(=O)Nc2ccc(-c3noc(-c4cccc(OC)c4)n3)cc2)cc1 | -10 | 10 | 13 | 8 | -8 | 39*
CCc1cc(OCCCCNCc2ccccc2)ccc1Cl | -8 | nt | nt | nt | nt | nt
SMILES | E-sel TNF inh | HUVEC tox TNFa | IL1B cytotox | NFkB transloc pot | IL1B NFkB inh | VCAM1 TNFa inh
Cc1nnc(C)c2c(C)n(C(C)c3ccccc3)c(C)c12 (centres undefined) | 1 | 0 | 9 | 8 | -8 | -8
COc1ccccc1N(C)S(=O)(=O)c1ccc(C(=O)NCC(C)C)cc1 | 13 | 28 | 2 | -13 | 13 | 74*
COCCCNC(CC(=O)Nc1ccccc1C(=O)OC)C(=O)O (centres undefined) | 60* | 7 | 26 | 5 | -5 | -11
Cn1nc(-c2ccc(C(=O)N3CCN(c4ccccc4)CC3)cc2)c2ccccc2c1=O | -8 | -11 | 90* | -99 | 99* | -11
COc1ccccc1NC(=O)CC(=O)CSc1nnc(-c2ccc(C)cc2)n1C | 32 | -17 | -4 | 14 | -14 | 12
CC1CC(=O)Nc2ccccc2S1(=O)=O (centres undefined) | 84* | nt | nt | nt | nt | nt
COC(=O)c1c(NC(=O)COC(=O)[C@@H](NS(=O)(=O)c2ccc(C)cc2)C(C)C)sc2c1CCC2 | 7 | nt | nt | nt | nt | nt
COC(=O)c1ccc(S(=O)(=O)NCc2cccc(OC)c2)n1C | 64* | -14 | -3 | -6 | 6 | 9
Nc1nnnn1/N=C/C(Br)=C/c1ccccc1 | 34 | 4 | 5 | -13 | 13 | 54*
Cc1nn(-c2ccccc2)c2nc3c(cc12)C(=O)CCC3 | -28 | nt | nt | nt | nt | nt
CCCOc1ccc(OCCSc2ncccn2)cc1 | -13 | -6 | -34 | 44* | -44 | 15
CCC(C(=O)c1ccc2ncccc2c1)c1ccccc1 (centres undefined) | 0 | nt | nt | nt | nt | nt
O=[N+]([O-])C(=C1Nc2ccccc2N1)/C(Cl)=C(/Cl)Br | 7 | nt | nt | nt | nt | nt

Screening data as filed in PubChem.
